Out of some 300,000 compounds screened, about 2,300 (0.77%) were called active.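 The calls were made as follows: active = more than half of replicate wells show activity change below -50%, luminescence cut by over half; inconclusive = some wells, but at most half, below -50%; inactive = no replicate well below -50%.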 Shown is part of a subset that was picked to be rich in actives.
Experiment: blocking HSF1-driven luciferase expression – cell-based, NIH3T3, luminescence, primary screen (AID 2098);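 also: luciferase reports HSF-1 transcriptional activity via heat shock element; 0% = median of DMSO wells and -100% = zero luminescence signal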
Details: NIH3T3-HGL HSE-luciferase, MG132-induced, luminescence 8 h; hits give low values; screened at 7.5 µM (by protocol)

Compound | activity change, negative = inhibition
O=C(NCCS(=O)(=O)NCc1ccc(Cl)cc1)c1ccccc1 | 2.35% (inactive)
COc1ccc(/C=C2/S/C(=N/N=C3\CC4CCC3(C)C4(C)C)NC2=O)cc1 (stereo not given) | -80.6% (active)
CCOc1ccc(N=C2NC(=O)S/C2=C\c2ccc(O)cc2)cc1 | 8.7% (inactive)
CC(C)(C)C(=O)COC(=O)c1cc(S(=O)(=O)N2CCCCC2)ccc1N1CCOCC1 | 0.13% (inactive)
O=C(Cn1c(N2CCN(C/C=C/c3ccccc3)CC2)nc2ccccc21)c1ccccc1 | -0.086% (inactive)
O=C(c1noc2c1CCCC2)N1CCc2ccccc2C1 | 12.4% (inactive)
CCCc1cc(=O)[nH]c2nnc(SCC(=O)Nc3nnc(SCC)s3)n12 | -2.82% (inactive)
COc1ccc(CCNC(=O)Cc2ccc(C)cc2)cc1OC | -5.1% (inactive)
Cn1c(SCC(=O)c2ccccc2)ncc(C(=O)Nc2ccc(F)cc2)c1=O | 3.83% (inactive)
COC(=O)CCCC1=CC2=C(c3ccccc3)C(=O)C(C)(OC(=O)C3CCCC3)C(=O)C2=CN1c1ccc(OC)cc1 (stereo not given) | -88.7% (active)
CCCCn1c(N)c(N(CC(C)C)C(=O)c2ccc(Br)o2)c(=O)[nH]c1=O | 4.02% (inactive)
Cn1cccc1C(=O)NNC(=O)COc1ccc(Br)cc1 | -3.17% (inactive)
Cc1ccc(C)c(OCCC(=O)Nc2cccc(S(=O)(=O)N3CCCC3)c2)c1 | 3.66% (inactive)
Cc1cccc(NC(=O)Nc2ccc(OCc3ccccc3)cc2)n1 | 1.3% (inactive)
CCN1C(=O)[C@H]2[C@@H](c3ccc(SC4CCCCC4)c(OC)c3)N[C@@](Cc3ccccc3)(C(=O)OC)[C@H]2C1=O | 6.65% (inactive)
Oc1c(C(c2ccccn2)N2CCOCC2)ccc2cccnc12 (stereo not given) | 39.3% (inactive)
CC1CCN(c2c(NCc3ccc(C(=O)NCc4ccccc4)cc3)c(=O)c2=O)CC1 | -69.2% (active)
O=C(COC(=O)Cn1[nH]c(=O)c2ccccc2c1=O)Nc1c(Cl)cccc1C(F)(F)F | -1.35% (inactive)
COc1ccccc1NC(=O)[C@H](COCc1ccccc1)NC(=O)OC(C)(C)C | -65.5% (active)
COc1ccccc1C(=O)NNC(=O)CCN1C(=O)/C(=C\c2ccccc2)SC1=S | 3.5% (inactive)
Cc1ccc(S(=O)(=O)CCC(=O)OCC(=O)N(C)C2CCS(=O)(=O)C2)cc1 (stereo not given) | -3.16% (inactive)
CCC(=O)c1ccc(OCC(=O)OCC(=O)NC2CCCCCC2)cc1 | -9.22% (inactive)
CCOC(=O)c1ccc(NC(=O)c2cccnc2)cc1 | -6.35% (inactive)
CCCCn1c(N)c(N(CCC(C)C)C(=O)CC2OC(=O)c3ccccc32)c(=O)[nH]c1=O (stereo not given) | 3.21% (inactive)

Compound | activity change, negative = inhibition
C=CCNC(=O)C1CC2c3ccccc3C1c1ccccc12 (stereo not given) | -1.08% (inactive)
O=C(Nc1cccnc1)c1cccc(S(=O)(=O)N2CCCC2)c1 | -0.574% (inactive)
CCOC(=O)CSc1nnc(-c2ccncc2)o1 | -9.32% (inactive)
CCCCn1c(N)c(N(CC(C)C)C(=O)c2cccc(S(=O)(=O)N3CC(C)OC(C)C3)c2)c(=O)[nH]c1=O (stereo not given) | -2.84% (inactive)
CCOC(=O)c1ccc(NC(=S)N2CCCC2)cc1 | 19% (inactive)
COc1ccc(S(=O)(=O)N2CCCCC2)cc1NC(=O)c1cc([N+](=O)[O-])ccc1N1CCOCC1 | -3.7% (inactive)
Cc1cc2ccccc2n1CCC(=O)O | -0.843% (inactive)
CCOc1ccc(OCc2ccc(C(=O)N(C)c3ccccc3)o2)cc1 | 9.19% (inactive)
Cc1nc2ccccc2c(=O)n1NC(=O)c1ccc(Cl)c([N+](=O)[O-])c1 | 1.5% (inactive)
CCN1CCN(C(c2cccnc2)c2cc(Cl)c3cccnc3c2O)CC1 (stereo not given) | -81.5% (active)
COc1cccc(CCNC(=O)COc2cccc3c2OC(C)(C)C3)c1 | -0.825% (inactive)
CCOc1cccc(-n2nnnc2-c2ccc(OC)cc2)c1 | -2.61% (inactive)
CCOc1ccc(C(=O)Nc2ccncc2)cc1 | 4.46% (inactive)
CSC1=N/C(=C\C=C\c2cccs2)C(=O)S1 | -67.1% (active)
Cc1nc(C)c(-c2nnc(-c3cccc(S(=O)(=O)N(C)C)c3)o2)cc1C(=O)NN | -63.1% (active)
COc1ccc(/C=N/NC(=O)c2ccccc2)cc1OS(=O)(=O)c1ccccc1 | 4.64% (inactive)
COc1ccc(OC)c(S(=O)(=O)N2CCCC(C(=O)N3CCC(C(N)=O)CC3)C2)c1 (stereo not given) | -0.699% (inactive)
O=S(=O)(NCc1ccccn1)c1ccc(F)cc1 | -83.2% (active)
O=C1CC2(CCCC2)Oc2ccc(Cl)cc21 | -9.81% (inactive)
COc1ccc(C(=O)Nc2ccccc2C(=O)N/N=C/c2ccc(O)c(OC)c2)cc1 | -88.5% (active)
COCOc1cc(O)c(C(=O)/C=C/c2ccc(OCOC)c(OCOC)c2)c(OCOC)c1 | 23.1% (inactive)
COc1ccc(NC(=O)CN(C)C(=O)Cc2coc3cc(C)c(C)cc23)cc1 | 7.31% (inactive)
CC1CCN(CC(=O)Nc2nccs2)CC1 | -53.5% (active)
CCOC(=O)/C(=C\c1ccc([N+](=O)[O-])cc1)C(=O)c1cc(C(C)=O)c(Nc2ccccc2)s1 | -93.6% (active)

Compound | activity change, negative = inhibition
Cc1ccc(NC(=O)CSc2nc(=O)n(CCN(C)C)c3c2CCCC3)c(C)c1 | -5.63% (inactive)
COc1ccc(Cl)cc1C=CC=Nc1ccc(S(N)(=O)=O)cc1 | -18.4% (inactive)
c1ccc(-c2c[nH]c(-c3ccccc3)c2)cc1 | -83.8% (inactive)
Cc1ccc(-n2c(C)cc(C(=O)CN3C(=O)C(=O)N(C4CCCC4)C3=O)c2C)cc1 | -6.89% (inactive)
COc1cccc(CN(C)CC(=O)NCc2ccccc2Cl)c1OC | -1.39% (inactive)
CCOc1ccc(NCCC(=O)c2ccc3c(c2)OCO3)cc1 | -1.61% (inactive)
Cc1c(NC(=O)CN(C)CC(=O)Nc2ccc(F)c(F)c2F)c(=O)n(-c2ccccc2)n1C | 1.95% (inactive)
CCc1ccc(C(CNc2nc(C(F)(F)F)nc3ccccc23)N(C)C)cc1 (stereo not given) | -82% (active)
COc1ccccc1C(=O)NC(=O)COC(=O)c1ccco1 | -2.8% (inactive)
Cc1cc(C)c(SCCc2ccncc2)c(C)c1 | -16.4% (inactive)
COc1ccc(NC(=O)CSc2nc(C)cs2)cc1 | -86.2% (active)
CCn1cc(CN2CCC(C(=O)Nc3cccc(-c4cccc(Cl)c4)c3)CC2)cn1 | 13.5% (inactive)
CC(=O)Nc1cccc(C(=O)OCC(=O)NCc2cc(C)c(O)c(C)c2)c1 | 9.36% (inactive)
CCN(CC(=O)Nc1ccc(NC(C)=O)cc1)C(=O)C1CC(=O)N(Cc2ccc(C)cc2)C1 (stereo not given) | -0.586% (inactive)
COc1ccc(-c2nc(-c3ccccc3)no2)c(OC)c1 | -66.8% (active)
N#CC1=C(N)Oc2[nH]c(=S)[nH]c(=O)c2C12C(=O)Nc1ccccc12 (stereo not given) | -4.51% (inactive)
COc1ccc(-c2ccc3nnc(SCC(=O)Nc4ccc(NC(C)=O)cc4)n3n2)cc1 | -1.23% (inactive)
CC(C)C(=O)N1c2ccccc2NC2=C(C(=O)CCC2)C1c1ccc(N(C)C)cc1 (stereo not given) | -60.9% (active)
S=C(NCCc1ccccc1)NCC1CCCO1 (stereo not given) | 14% (inactive)
CCc1cccc(NC(=O)COC(=O)C2CCN(c3ccc(C(F)(F)F)cn3)CC2)c1 | -4.52% (inactive)
O=C(NCC1(N2CCCCC2)CCCCC1)c1ccc(NS(=O)(=O)c2ccc(F)cc2)cc1 | -3.19% (inactive)
O=S(=O)(/C=C/c1ccccc1)N1CCNCC1 | 0.181% (inactive)
O=[N+]([O-])c1ccc(O)c(/C=N/Nc2ccccc2[N+](=O)[O-])c1 | 2.12% (inactive)
COC(=O)[C@@]12CCCN1[C@H](c1ccc(-c3ccc(F)cc3)c(OC)c1)[C@H]1C(=O)N(C)C(=O)[C@H]12 | 20.6% (inactive)

Compound | activity change, negative = inhibition
COc1ccc(C2=NOC(Cn3nc(C(=O)NCc4ccc5c(c4)OCO5)cc3-c3ccccc3)C2)cc1 (stereo not given) | 2.18% (inactive)
COc1cc(SC)ccc1C(=O)Nc1nc(C)cs1 | -63.8% (active)
COc1ccccc1C(=O)NC(=S)Nc1ccccc1N1CCCCC1 | -53.8% (active)
Cc1cccc(C(=O)NNC(=O)c2cccc([N+](=O)[O-])c2)c1 | -3.12% (inactive)
O=C(NCCCN1CCCC1=O)c1ccc(S(=O)(=O)Nc2ccccc2)cc1 | 4.74% (inactive)
CCCc1nc(-c2ccccc2O)n(-c2ccccc2)n1 | -81.9% (active)
Cc1cc(C(=O)CCl)c(C)n1CC1COc2ccccc2O1 (stereo not given) | 19.5% (inactive)
O=C(NNC(=O)c1ccc(-c2ccccc2)cc1)Nc1ccccc1 | -2.47% (inactive)
Cc1ccnc(NS(=O)(=O)c2ccc(NC(=O)c3ccc(S(=O)(=O)N(C)C)cc3)cc2)n1 | 1.75% (inactive)
COc1ccc(NC(=O)c2cc(-c3ccc(C)o3)nc3ccccc23)cc1 | 8.98% (inactive)
O=C(Nc1c(Br)cc2c(c1Br)Cc1ccccc1-2)C(F)(F)F | -5.38% (inactive)
COc1ccc(C(=O)NC(=S)Nc2ccccc2N2CCN(S(C)(=O)=O)CC2)cc1OC | -1.5% (inactive)
COC(=O)C1=CN(C)C=C(C(=O)OC)C1c1ccc(Cl)cc1Cl | 6.26% (inactive)
CCOC(=O)N1CCN(C(c2cccnc2)c2ccc3cccnc3c2O)CC1 (stereo not given) | 26.3% (inactive)
CC(C)(CCl)C(=O)Nc1ccc(Sc2ccc(F)cc2)cc1 | 6.39% (inactive)
CN(C(=O)c1cc2c(=O)n3ccccc3nc2s1)C1CCCCC1 | 23.2% (inactive)
CCCCn1c(N)c(N(CC)C(=O)c2ccc(N(C)S(=O)(=O)c3ccc(C)cc3)cc2)c(=O)[nH]c1=O | -4.56% (inactive)
COc1ccc(CC(=O)OC(C)C(=O)Nc2ccc(S(N)(=O)=O)cc2)cc1 (stereo not given) | -3.68% (inactive)
Cc1ccc(CNS(=O)(=O)CCNC(=O)c2ccccc2)cc1 | -2.85% (inactive)
Cc1cc(C(=O)COC(=O)C2CC2)c(C)n1-c1ccc(F)cc1 | -71.9% (active)
CC(C)CN(C(=O)c1ccc2c(c1)OCO2)C1CCS(=O)(=O)C1 (stereo not given) | 1.63% (inactive)
COc1ccc(C(=O)NCC(c2ccco2)N2CCc3ccccc32)cc1OC (stereo not given) | 2.71% (inactive)
COCCN1C=C2C(=O)C(C)(OC(=O)C3CCCC3)C(=O)C=C2C=C1c1ccsc1 (stereo not given) | 0.381% (inactive)

Source: PubChem BioAssay AID2098 (Broad Institute, 2009)
